High-throughput results from PubChem BioAssay.
Hits are enriched below; roughly 10% of the tested compounds scored in any of these assays.
Sfp PPTase inh – inhibitors of Bacillus subtilis Sfp phosphopantetheinyl transferase; Q9F4F7; Biochemical Sfp PPTase activity, qHTS; Potency, µM, most hits filed as inhibitors; 310,000 tested, 3.5% active;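 note: the enzyme is Sfp with the accession as filed and its product quenches rhodamine fluorescence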
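Fluorescence-quenching assay: 15 nM Sfp-PPTase preincubated 15 min at room temperature with compound, then 5 uM rhodamine-CoA and 12.5 uM BHQ-2-labelled YbbR peptide added. Fluorescence (ex 525/em 598 nm) read at start and after 30 min; difference gives rate.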
Mm-Cpn inhibitor – M. maripaludis TRiC chaperonin inhibition. purified Mm-Cpn ATPase, ADP Transcreener TR-FRET. Potency, µM (top dose mostly 76.9 µM), actives largely listed as inhibitors. 330,000 tested, 0.031% active. AID 504842; note: nearly all actives have a fitted effect of over 80% in size
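ATP (10 uM final) was added to archaeal chaperonin (25 nM final) after 10 min exposure to test compound at 37°C; after 30 min further incubation, ADP was detected by competitive TR-FRET.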
G9a block – G9a (human) methyltransferase inhibition; 350,000 tested, 8.8% active; Q96KQ7; Potency, µM (series often up to 102 µM), actives largely listed as inhibitors; AID 504332; G9a H3K9 monomethylation, AlphaScreen, 2 h; note: nearly all actives have a fitted effect of over 75% in size
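Step 1: enzyme (final 20 nM) with compound, 15 min RT. Step 2: substrate peptide 500 nM and SAM 20 uM, 2 h RT. Step 3: anti-H3K9me1 antibody and AlphaScreen beads, 10 min, then plate read.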
PLK1 PBD inh – inhibitors of human PLK1 polo-box domain binding. 360,000 tested, 2.8% active. Potency, µM, most hits filed as inhibitors. AID 720504. P53350. Plk1 PBD binding of FITC phosphopeptide, fluorescence polarization; note: series mostly up to about 57 µM; nearly all actives have a fitted effect of over 65% in size
Target sequence (P53350 whole entry, looked up, the tested form may be a part): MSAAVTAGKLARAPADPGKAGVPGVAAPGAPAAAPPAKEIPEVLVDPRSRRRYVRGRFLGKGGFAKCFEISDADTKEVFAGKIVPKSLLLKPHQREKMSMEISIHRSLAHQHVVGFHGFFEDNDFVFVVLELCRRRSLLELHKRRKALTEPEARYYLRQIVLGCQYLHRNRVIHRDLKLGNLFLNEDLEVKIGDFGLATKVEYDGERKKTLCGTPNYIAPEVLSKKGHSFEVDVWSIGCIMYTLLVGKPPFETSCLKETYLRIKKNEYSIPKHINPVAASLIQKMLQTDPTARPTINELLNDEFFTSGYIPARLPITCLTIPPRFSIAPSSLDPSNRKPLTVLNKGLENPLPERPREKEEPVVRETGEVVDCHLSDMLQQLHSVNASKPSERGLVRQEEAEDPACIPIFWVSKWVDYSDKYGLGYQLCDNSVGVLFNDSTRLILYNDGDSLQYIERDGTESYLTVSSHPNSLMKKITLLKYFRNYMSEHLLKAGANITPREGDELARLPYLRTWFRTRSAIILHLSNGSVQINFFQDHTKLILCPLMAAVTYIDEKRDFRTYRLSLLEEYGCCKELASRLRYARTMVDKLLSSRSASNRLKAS
CCT modulator – cytosolic chaperonin activity modulation; purified chaperonin ATPase assay, HTRF ADP detection, 30 min; activity change, % (concentration not given with the values), hits read low; 360,000 tested, 0.3% active; in the data active = activity change below about -30%
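Enzyme 40 or 20 nM (batch-dependent) in Tris pH 7.4/KCl/MgCl2/DTT; cpd 76 uM single point; ATP 10 uM; 30 min 37 °C; Transcreener ADP HTRF detection, 30 min RT; ratio 665/615.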
VDR inh – blocks the human vitamin D receptor; P11473; VDR-SRC2-3 peptide fluorescence polarization, 2 h; Potency, µM, most hits filed as inhibitors; 400,000 tested, 0.93% active
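FP read-out; VDR + SRC2-3 coactivator peptide; 23 nl compound by pintool; 2 h RT incubation; reagents held at 4 deg C, protected from light.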
Hits are given with their value; n = inactive; u = inconclusive; x = no result shown; ! = a repeat was not active; [ ] = remark or other dose. Unless noted, calls come from the whole dose curve; as a rule, active = well fitted curve in the direction sought with a large enough effect; inconclusive = small, poorly fitted or top-dose-only effect, or another doubt; inactive = no such curve, though single readings can be large; an effect the other way counts as inactive or inconclusive.

SMILES	Sfp PPTase inh	Mm-Cpn inhibitor	G9a block	PLK1 PBD inh	CCT modulator	VDR inh
Cc1c(NC(=O)C(C)(C)Oc2ccc(Cl)cc2)cccc1-c1nc2ccccc2o1	x	x	n	x	x	n
O=C(c1cccc([N+](=O)[O-])c1)N1c2nc(-c3ccco3)nn2C2(CCCCC2)[C@@H]2CCCC[C@@H]21	x	x	8.91µM	x	x	n
CCc1nn(C)c(-c2n[nH]c(=S)n2N)c1Cl	45µM	n	u	n	n	n
Cc1ccc(NC2=CC(=O)C(=O)c3ccccc32)c(C)c1	x	n	n[2.33 µM]	n	n	n
CC(C)CC(=O)Nc1ccc(Oc2ccc(NC(=O)CC(C)C)cc2)cc1	n	n	n	n	n	n
c1cnc2c(c1)ncc1cscc12	n	n	n	n	n	n
Cc1ccccc1-n1c(-c2ccc(Cl)cc2)cnc1SCC(=O)NC1CCS(=O)(=O)C1 (configuration not stated)	n	n	8.91µM	n	n	n
CCn1c(O)c(C#N)c(C)cc1=O	n	n	45µM	n	n	n
CN1CCN(c2ccc([N+](=O)[O-])c(-n3nc(-c4ccccc4)c4ccccc4c3=O)c2)CC1	n	n	44.7µM	n	n	n
CN(C)CCC(=O)c1cccc(Br)c1	u	n	2µM	9.5µM	n	u
CC(=O)NCCNc1nc(-c2ccc(N(C)C)cc2)nc2ccccc12	n	x	x	x	x	n
Cc1ccc(N(CC(=O)N/N=C/c2ccco2)S(=O)(=O)c2ccccc2)cc1	32µM	n	u	n	n	n
COc1ccc(NC(=O)C(=O)NCC(c2ccc3c(c2)OCO3)N2CCN(C)CC2)cc1 (configuration not stated)	x	x	n	x	x	n
O=C(CCN1CCCC1)Nc1ccc(Br)cc1	n	n	20µM	n	n	n
COc1cc(Cl)c(C)cc1NC(=O)NC1COc2ccccc2C1 (configuration not stated)	x	x	n	x	x	n
O=C(c1ccc(Br)cc1)N1CCC(c2nc3ccccc3s2)CC1	x	x	n	x	x	n
COc1ccc(NC(=S)NNC(=O)CNc2ccc(Cl)cc2)cc1	79µM	n	10µM	27µM	n	n
COC(=O)CN1C(=O)C(C)(C)c2cc(S(=O)(=O)Nc3ccc(Br)cc3F)ccc21	x	x	n	x	x	n
CCOC(=O)c1oc2c(O)c(O)ccc2c(=O)c1-c1nncn1-c1ccccc1	u	n	3.2µM	n	n	n
COc1ccc2ccccc2c1/C=N/Nc1ccc(Cl)c(C(=O)O)c1	n	n	45µM	u	n	n
CC(=O)Nc1c2c(nn1-c1ccccc1C)CSC2	n	n	n	n	n	n
CC(C)(C)OC(=O)N1CCC(c2c(C(=O)NC3CCCCC3)cnn2-c2cccc(Cl)c2)CC1	x	x	n	x	x	n
COC(=O)c1c(-c2ccc(OC)cc2)sc2ccc(-c3ccc4c(c3)OCO4)cc12	x	n	x	n	-73	n
O=C(Nc1ccc(N2CCCC2)c(Cl)c1)c1cccc(-c2cc3ccccc3oc2=O)c1	n	n	45µM	n	n	n
CCC(C)NCCCCOc1ccc(Cl)cc1C (configuration not stated)	n	n	u	n	n	n
SMILES	Sfp PPTase inh	Mm-Cpn inhibitor	G9a block	PLK1 PBD inh	CCT modulator	VDR inh
N[C@@H](CCS(=O)O)C(=O)O	40µM!	x	n	x	x	n
CC(C)CNS(=O)(=O)c1ccc(CCC(=O)NCc2ccco2)cc1	39.8µM	n	u	n	n	n
COc1ccccc1OCC(O)CN1CCN(CC(=O)Nc2c(C)cccc2C)CC1 (configuration not stated)	n	n	n	n	n	n
OC[C@@H](O)COc1cccc2ccccc12	n	x	x	x	x	n
COc1cccc(C(=O)N2CCN(Cc3ccc(OC)cc3OC)CC2)c1	n	n	7.9µM	n	n	n
O=C(O)CCS(=O)(=O)c1cccc2cccnc12	n	n	u	n	n	n
Cc1cccc([C@@H]2CN(C)CCc3c2cc(O)c(O)c3Cl)c1	79µM	x	x	x	x	x
Cc1ccc2nc(NC(=O)COC(=O)c3ccc(Br)o3)sc2c1	25.1µM	n	u	u	n	n
